Rows were chosen to be rich in hits. Some 28% of all compounds tested hit in one or more screens of this group.
CYP2C9 act – CYP2C9 (human) activation | 96,000 compounds, 1.4% hits | recombinant CYP2C9, luciferin-H conversion, luminescence; stronger effect = higher value; factor 1 = untreated enzyme, 0 = blocked | activation factor at 5 µM | AID 1024;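 active = activation factor of 2 or more for CYP2C9 at a 5 µM dose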
CYP2C9 inh – blocks human cytochrome P450 2C9. P11712. CYP2C9 Supersomes, luciferin-H conversion, luminescence. inhibition, % at 5 µM. 96,000 compounds, 20% hits. AID 777;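 active = blocking of liver enzyme CYP2C9 beyond about 50% at 5 µM, limit read from the data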
CD11b adhes enh – increases human CD11b/CD18 adhesion to fibrinogen. P05107+P11215. K562 CD11b/CD18 adhesion to fibrinogen, ATPlite luminescence. activation, % at 10 µM. 93,000 compounds, 0.07% hits;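 active = 10 µM primary screen giving 50% or more activity, confirmed by 40% or more on retest at that dose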
CYP2C19 activ – cytochrome P450 2C19 (human) activation. AID 1025. activation factor at 5 µM. 96,000 tested, under 10 active. P33261. recombinant CYP2C19, luciferin-H EGE luminescence; stronger effect = higher value; 0 = fully inhibited enzyme, 1 = untreated enzyme;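 active = activation factor of at least 2 at 5 µM in the primary screen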
Target sequence (P33261 whole entry, looked up): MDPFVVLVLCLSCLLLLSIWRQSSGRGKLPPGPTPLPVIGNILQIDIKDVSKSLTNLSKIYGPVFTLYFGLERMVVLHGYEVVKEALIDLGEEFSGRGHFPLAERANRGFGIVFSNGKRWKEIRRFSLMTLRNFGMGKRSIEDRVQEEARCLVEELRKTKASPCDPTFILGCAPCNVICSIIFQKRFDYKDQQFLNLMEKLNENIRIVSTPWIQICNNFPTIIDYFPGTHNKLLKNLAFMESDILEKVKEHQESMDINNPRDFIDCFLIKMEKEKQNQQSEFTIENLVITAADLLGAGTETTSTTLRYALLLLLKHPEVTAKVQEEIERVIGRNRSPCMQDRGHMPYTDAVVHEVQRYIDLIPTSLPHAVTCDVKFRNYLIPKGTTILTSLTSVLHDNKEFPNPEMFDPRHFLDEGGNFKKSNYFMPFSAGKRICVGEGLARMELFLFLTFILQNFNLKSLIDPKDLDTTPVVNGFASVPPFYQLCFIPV
CYP2C19 inh – blocks human cytochrome P450 2C19 | P33261 | inhibition, % at 5 µM | CYP2C19 Supersomes, luciferin-H EGE luminescence, 30 min | 96,000 compounds, 21% hits;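 active = CYP2C19 inhibition above a set limit at 5 µM in the primary screen, cut at about 50% in these data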
Mac1 fbg inh – CD11b/CD18-fibrinogen binding inhibition; AID 1497; inhibition, % at 10 µM; K562 CD11b/CD18 adhesion to fibrinogen, ATPlite luminescence; Mn2+ added to activate the integrin; 93,000 compounds, 0.54% hits; P05107+P11215;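 active = primary inhibition of 50% or more at 10 µM, then 40% or more on retest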
Each line names hits and unclear results; the compound was inactive in the other large screens.

O=C(Nc1nc2ccccc2s1)c1cnccn1	CYP2C19 inh 65
CCCC(=O)Nc1cccc(C(=O)Nc2nccs2)c1	CYP2C9 inh 55
CCOC(=O)Nc1nnc(-c2ccc(OC)c(OC)c2)s1	none
Cc1ccc(S(=O)(=O)N2CCCC2C(=O)Nc2cc(C)on2)cc1 (stereo not drawn)	none
c1ccc(CN2CCC3(CC2)Nc2ccccc2CO3)cc1	CYP2C19 inh 91
COc1cc(NC(=O)C2CC(=O)NC3=C2C(=O)CCC3)cc(OC)c1 (stereo not drawn)	none (no result: CD11b adhes enh, Mac1 fbg inh)
O=C(OCc1ccc(Cl)cc1)c1ccccc1C(=O)c1ccccc1	CYP2C19 inh 72
CC1CCN(C(c2ccc(N(C)C)cc2)c2nnnn2Cc2ccccc2)CC1 (stereo not drawn)	none
O=C(NCCCn1ccnc1)c1ccc(Br)c(S(=O)(=O)N2CCOCC2)c1	CYP2C9 inh 95, CYP2C19 inh 53 (no result: CD11b adhes enh, Mac1 fbg inh)
CNc1ncc(C(=O)c2ccc(Cl)c(Cl)c2)s1	CYP2C19 inh 53 (no result: CD11b adhes enh, Mac1 fbg inh)
CS(C)(=O)=NS(=O)(=O)c1ccc(Cl)cc1	none
CCOC(=O)N1CCN(C(=O)/C(=C/c2ccc(OC)cc2)NC(=O)c2ccccc2)CC1	CYP2C9 inh 77, CYP2C19 inh 72
Cc1nc2ccc(NC(=O)Cn3cnc4c3c(=O)n(C)c(=O)n4C)cc2s1	none
COc1ccccc1-c1noc(CCC(=O)Nc2cccc(C)c2)n1	CYP2C19 inh 74
C=CCNc1cc(C(F)(F)F)nc(-c2ccccn2)n1	none (no result: CD11b adhes enh, Mac1 fbg inh)
Fc1ccc(NCc2cccnc2)cc1	CYP2C19 inh 57.8
CCc1nc2c(cnn2-c2ccc(F)cc2)c(=O)n1-c1ccc(N2CCC(C)CC2)cc1	CYP2C19 inh 50.3, Mac1 fbg inh 76.5
Clc1ccc2noc(-c3ccccc3)c2c1	none
CCOC(=O)c1c(-c2cccs2)csc1NC(=O)CN(CC)CC	CYP2C9 inh 75 (no result: CD11b adhes enh, Mac1 fbg inh)
CN(C)c1ccc(/C=C2\SC(=S)N(Nc3ncc(C(F)(F)F)cc3Cl)C2=O)cc1	none (no result: CD11b adhes enh, Mac1 fbg inh)
Cc1ccc(-c2nn(CCC(=O)NCC3CCCO3)c(=O)c3ccccc23)cc1 (stereo not drawn)	CYP2C9 inh 54
CCOC(=O)CNC(c1ccccc1)c1cc(Br)ccc1NC(=O)OCC (stereo not drawn)	CYP2C9 inh 56 (no result: CD11b adhes enh, Mac1 fbg inh)
Cc1ccc(NC(=O)Nc2nc(-c3ccc(C)s3)cs2)cc1	none (no result: CD11b adhes enh, Mac1 fbg inh)
COCCn1c(SCc2nc(N)nc(Nc3ccccc3C)n2)nc2ccccc2c1=O	CYP2C9 inh 71 (no result: CD11b adhes enh, Mac1 fbg inh)
CCC(=O)Nc1ccccc1C(=O)OCc1ccc(C(=O)c2ccccc2)cc1	CYP2C9 inh 62
COc1ccc(CCNS(=O)(=O)c2ccc(S(=O)(=O)N3CCCC3)cc2)cc1OC	CYP2C9 inh 56.6
Cn1cc(C(=O)N/N=C/c2cccs2)c2ccccc21	none (no result: CYP2C9 act, CYP2C9 inh, CYP2C19 activ, CYP2C19 inh)
Cc1ccc(NC(=O)CSC2=Nc3ccccc3C3CC=NN23)c(C)c1 (stereo not drawn)	CYP2C19 inh 93
O=C1CC(N2CCN(c3ccc(F)cc3)CC2)C(=O)N1Cc1ccc(N2CCCC2=O)cc1 (stereo not drawn)	none
CN1C(=O)C(=O)N(CC(=O)N2CCc3ccccc32)C1=O	none
O=C(CCc1nc(-c2ccccc2)no1)NCc1ccco1	CYP2C9 inh 59, CYP2C19 inh 57
Fc1cccc(-c2cc3nc4c(c(NCc5ccco5)n3n2)CCCC4)c1	none
Cc1[nH]c2ccccc2c1CCO	none
CCC(=O)N=c1sc2c(C)cc(C)cc2n1CC(=O)OC	none
COc1ccc(-c2nn3c(COc4ccccc4)nnc3s2)cc1OC	CYP2C9 inh 58
O=S(=O)(c1ccc(NC2CCCCC2)cc1)N1CCOCC1	none
Cc1cc2ncn(C3CC(=O)N(Cc4ccccc4)C3=O)c2cc1C (stereo not drawn)	none
CCOC(=O)COc1ccc(/C=C2/SC(=Nc3ccccc3)N(Cc3cccnc3)C2=O)cc1OC	CYP2C9 inh 75.1, CYP2C19 inh 55.3
COc1ccccc1OCc1ccc(C(=O)N2N=C(C(F)F)CC2(O)C(F)F)o1 (stereo not drawn)	CYP2C9 inh 73, Mac1 fbg inh 82

Assay outcomes (PubChem)
